Measured values as given in PubChem BioAssay (NCI).
Compounds without any hit were thinned out: in the full panel of roughly 79,000, 15% have a hit. Calls of active or inactive are those of the source. No stated cut-off is given here; in the data, active means growth inhibition above about 70%; inactive means the rest.

Key:
[1] = NCI Yeast Anticancer Drug Screen. Data for the wt1 strain (AID 149);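 further: 0% = growth of vehicle-treated wt1 cultures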; conditions: S. cerevisiae wt1 strain (SPY 50644) growth inhibition, active compounds read high
Outline: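 Measured: growth of wt1 yeast under compound versus vehicle treatment, reported as inhibition.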

[2] = NCI Yeast Anticancer Drug Screen. Data for the rad50EPP+ strain (AID 151);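 further: 0% = growth of vehicle-treated control cultures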; conditions: S. cerevisiae rad50 mutant strain, active compounds read high
Outline: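 Read-out is yeast growth inhibition relative to vehicle; cells used were the rad50EPP+ strain.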

[3] = NCI Yeast Anticancer Drug Screen. Data for the mgt1 strain (AID 153); conditions: S. cerevisiae mgt1 mutant growth inhibition, active compounds read high
Outline: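 Measured: inhibition of mgt1 yeast growth by compound, normalized to vehicle-treated cultures.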

[4] = NCI Yeast Anticancer Drug Screen. Data for the rad50 strain (AID 155);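 further: 0% = growth of vehicle-only cultures of the same strain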; conditions: S. cerevisiae rad50 strain growth inhibition, active compounds read high
Outline: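 Growth of the mutant yeast was measured after compound exposure and referenced to vehicle-treated cultures.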

[5] = NCI Yeast Anticancer Drug Screen. Data for the mec2-1 strain (AID 157); conditions: S. cerevisiae mec2-1 strain, active compounds read high
Outline: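 Using mec2-1 yeast: add compound, measure growth, express inhibition versus vehicle-treated cultures.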

[6] = NCI Yeast Anticancer Drug Screen. Data for the rad14 strain (AID 159);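 further: 0% = growth of vehicle-treated control cultures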; conditions: S. cerevisiae rad14 strain growth inhibition, active compounds read high
Outline: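 Here, inhibition of yeast growth was measured after compound exposure, using a strain with a genetic defect in DNA damage repair and vehicle-treated cultures as the reference.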

[7] = NCI Yeast Anticancer Drug Screen. Data for the sgs1 mgt1 strain (AID 161);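 further: 0% = growth of cultures given vehicle only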; conditions: S. cerevisiae sgs1 mgt1 strain, active compounds read high
Outline: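 This yeast growth screen uses a strain with defined DNA-repair lesions; compound-treated growth is compared with vehicle-treated growth.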

[8] = NCI Yeast Anticancer Drug Screen. Data for the CLN2oe strain (AID 163);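 further: 0% = growth of vehicle-only control cultures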; conditions: S. cerevisiae CLN2oe strain, active compounds read high
Outline: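 Whole-cell yeast growth assay. A strain engineered for altered cell-cycle control received compound, and inhibition relative to vehicle-treated cultures was recorded.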

[9] = NCI Yeast Anticancer Drug Screen. Data for the cln2 rad14 strain (AID 165);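 further: 0% = growth equal to vehicle treated cultures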; conditions: S. cerevisiae cln2 rad14 strain, active compounds read high
Outline: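 Yeast strain cln2 rad14, bearing defects in cell cycle control and DNA repair, serves as the test system; values reflect growth inhibition compared with vehicle.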

[10] = NCI Yeast Anticancer Drug Screen. Data for the bub3 strain (AID 167); conditions: S. cerevisiae bub3 mutant strain, active compounds read high
Outline: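 Whole-cell yeast assay. The mutant strain was incubated with compounds, and growth inhibition was determined by comparison with vehicle-treated cells.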

[11] = NCI Yeast Anticancer Drug Screen. Data for the wt2 strain (AID 169);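 further: 0% = growth of vehicle-treated yeast cultures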; conditions: S. cerevisiae wt2 strain growth inhibition, active compounds read high
Outline: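 Treated yeast vs. vehicle-treated yeast: growth inhibition determined.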

[12] = NCI Yeast Anticancer Drug Screen. Data for the sgs1 strain (AID 173);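 further: 0% = growth of vehicle-only control cultures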; conditions: S. cerevisiae sgs1 mutant, active compounds read high
Outline: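 A genetically defined yeast mutant is incubated with the test compound, and its growth is compared to that of the same strain given vehicle.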

[13] = NCI Yeast Anticancer Drug Screen. Data for the mlh1 rad18 strain (AID 175); conditions: S. cerevisiae mlh1 rad18 strain growth inhibition, active compounds read high
Outline: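 Steps: expose repair-defective yeast to compound; measure growth; express inhibition against vehicle-treated controls.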

[14] = NCI Yeast Anticancer Drug Screen. Data for the rad18 strain (AID 177); conditions: S. cerevisiae rad18 mutant growth inhibition, active compounds read high
Outline: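 Measured value is growth inhibition of a yeast strain bearing a DNA repair alteration, referenced to vehicle-treated cells.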

[15] = NCI Yeast Anticancer Drug Screen. Data for the mlh1 strain (AID 171);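 further: 0% = growth of vehicle-treated control cultures of the same strain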; conditions: S. cerevisiae mlh1 strain growth inhibition, active compounds read high
Outline: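 A yeast strain with a defined genetic lesion serves as the test organism. Cultures receive compound or vehicle, and growth is measured.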

[16] = at 5.0 µM (retest, dose inferred, filed as 0.5)
[17] = at 50.0 µM (retest, dose inferred, filed as 5.0)

Measured: growth inhibition

c1ccc(C2=NNC3c4ccccc4-c4ccccc4N3C2)cc1 (stereo unspecified)
active: [4]; at 50.0 µM 84.9% | [4]; at 100.0 µM 92%
inactive: [1]; at 1.2 µM -4% | [1]; at 3.7 µM -5% | [1]; at 11.0 µM -3% | [1]; at 33.0 µM 0% | [1]; at 100.0 µM 10% | [2]; at 1.2 µM -2% | [2]; at 3.7 µM 1% | [2]; at 11.0 µM 5% | [2]; at 33.0 µM 27% | [2]; at 100.0 µM 35% | [3]; at 1.2 µM -1% | [3]; at 3.7 µM 8% | [3]; at 11.0 µM -4% | [3]; at 33.0 µM -2% | [3]; at 100.0 µM 47% | [4]; at 1.2 µM 0% | [4]; at 3.7 µM 9% | [4]; [16] 16% | [4]; at 11.0 µM 11% | [4]; at 33.0 µM 33% | [4]; [17] 67% | [5]; at 1.2 µM 1% | [5]; at 3.7 µM 2% | [5]; [16] 6% | [5]; at 11.0 µM 3% | [5]; at 33.0 µM 5% | [5]; [17] 7% | [5]; at 50.0 µM 12.4% | [5]; at 100.0 µM 43% | [6]; at 1.2 µM -5% | [6]; at 3.7 µM -11% | [6]; at 11.0 µM 0% | [6]; at 33.0 µM 8% | [6]; at 100.0 µM 26% | [7]; [16] 6% | [7]; [17] 35% | [7]; at 50.0 µM 1.35% | [8]; at 1.2 µM 0% | [8]; at 3.7 µM -5% | [8]; at 11.0 µM -3% | [8]; at 33.0 µM 1% | [8]; at 100.0 µM 8% | [9]; [16] -122% | [9]; [17] 38% | [9]; at 50.0 µM 19.5% | [10]; at 1.2 µM 2% | [10]; at 3.7 µM -14% | [10]; [16] 1% | [10]; at 11.0 µM 5% | [10]; at 33.0 µM 11% | [10]; [17] 55% | [10]; at 50.0 µM 41% | [10]; at 100.0 µM 42% | [11]; at 1.2 µM -6% | [11]; at 3.7 µM -5% | [11]; at 11.0 µM -6% | [11]; at 33.0 µM 1% | [11]; at 100.0 µM 68% | [12]; at 1.2 µM -3% | [12]; at 3.7 µM -4% | [12]; at 11.0 µM -5% | [12]; at 33.0 µM 2% | [12]; at 100.0 µM 16% | [13]; [16] 11% | [13]; [17] 50% | [13]; at 50.0 µM 34% | [14]; at 1.2 µM 0% | [14]; at 3.7 µM 0% | [14]; at 11.0 µM -2% | [14]; at 33.0 µM 7% | [14]; at 100.0 µM 55%

Cc1c2ccncc2c(C)c2c1oc1ccccc12
inactive: [1]; at 1.2 µM 1% | [1]; at 3.7 µM 2% | [1]; at 11.0 µM 10% | [2]; at 1.2 µM 52% | [3]; at 1.2 µM -1% | [3]; at 3.7 µM 6% | [3]; at 11.0 µM 10% | [3]; at 33.0 µM 61% | [4]; at 1.2 µM 53% | [4]; at 50.0 µM 39.2% | [5]; at 1.2 µM 5% | [5]; at 3.7 µM 13% | [5]; [16] 29% | [5]; at 11.0 µM 17% | [5]; at 50.0 µM 51% | [6]; at 1.2 µM 5% | [6]; at 3.7 µM 29% | [6]; at 11.0 µM 48% | [7]; [16] 4% | [7]; at 50.0 µM 44.8% | [9]; [16] 31% | [10]; at 1.2 µM 19% | [10]; at 3.7 µM 24% | [10]; [16] 27% | [10]; at 11.0 µM 40% | [11]; at 1.2 µM 7% | [11]; at 3.7 µM 17% | [11]; at 11.0 µM 57% | [15]; at 1.2 µM 1% | [15]; at 3.7 µM 16% | [15]; at 11.0 µM 8% | [12]; at 1.2 µM -5% | [12]; at 3.7 µM -6% | [12]; at 11.0 µM 16% | [13]; [16] 64% | [13]; at 50.0 µM 50.1% | [14]; at 1.2 µM -2% | [14]; at 3.7 µM 32% | [14]; at 11.0 µM 56%
active: [1]; at 33.0 µM 89% | [1]; at 100.0 µM 97% | [2]; at 3.7 µM 82% | [2]; at 11.0 µM 84% | [2]; at 33.0 µM 98% | [2]; at 100.0 µM 97% | [3]; at 100.0 µM 98% | [4]; at 3.7 µM 87% | [4]; [16] 92% | [4]; at 11.0 µM 94% | [4]; at 33.0 µM 97% | [4]; [17] 88% | [4]; at 100.0 µM 95% | [5]; at 33.0 µM 80% | [5]; [17] 93% | [5]; at 100.0 µM 98% | [6]; at 33.0 µM 93% | [6]; at 100.0 µM 98% | [7]; [17] 93% | [9]; [17] 93% | [9]; at 50.0 µM 94.2% | [10]; at 33.0 µM 88% | [10]; [17] 94% | [10]; at 50.0 µM 96.4% | [10]; at 100.0 µM 98% | [11]; at 33.0 µM 94% | [11]; at 100.0 µM 98% | [15]; at 33.0 µM 87% | [15]; at 100.0 µM 98% | [12]; at 33.0 µM 93% | [12]; at 100.0 µM 95% | [13]; [17] 90% | [14]; at 33.0 µM 95% | [14]; at 100.0 µM 98%
